Assay results reported in PubChem BioAssay (NCI).
The panel holds about 79,000 compounds, 15% with a hit somewhere; the sample as a whole holds those more often. Active and inactive are the calls of the source. Cut-off read from the data, not from the text of the source: active = growth inhibition above about 70%; inactive = the rest.

Columns and labels:
[1] = NCI Yeast Anticancer Drug Screen. Data for the mec2-1 strain (AID 157); settings: S. cerevisiae mec2-1 strain, active compounds read high
Method in brief: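 Compounds were applied to mec2-1 yeast cells. Their growth was then compared with that of vehicle-treated cultures to give growth inhibition.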

[2] = NCI Yeast Anticancer Drug Screen. Data for the rad14 strain (AID 159);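 note: 0% = growth of vehicle-treated control cultures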; settings: S. cerevisiae rad14 strain growth inhibition, active compounds read high
Method in brief: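 DNA repair-defective yeast, compound-exposed; % growth inhibition derived by comparison with vehicle-treated controls.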

[3] = NCI Yeast Anticancer Drug Screen. Data for the sgs1 mgt1 strain (AID 161);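 note: 0% = growth of cultures given vehicle only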; settings: S. cerevisiae sgs1 mgt1 strain, active compounds read high
Method in brief: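 This yeast growth screen uses a strain with defined DNA-repair lesions; compound-treated growth is compared with vehicle-treated growth.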

[4] = NCI Yeast Anticancer Drug Screen. Data for the CLN2oe strain (AID 163);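 note: 0% = growth of vehicle-only control cultures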; settings: S. cerevisiae CLN2oe strain, active compounds read high
Method in brief: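 Cells of an engineered yeast line with disturbed cell-cycle regulation are treated with compound. Inhibition of growth is then calculated relative to the vehicle-treated reference.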

[5] = NCI Yeast Anticancer Drug Screen. Data for the cln2 rad14 strain (AID 165);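 note: 0% = growth equal to vehicle treated cultures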; settings: S. cerevisiae cln2 rad14 strain, active compounds read high
Method in brief: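 Strain: cln2 rad14 yeast, altered in cell cycle control and DNA damage repair. Read-out: growth inhibition vs vehicle.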

[6] = NCI Yeast Anticancer Drug Screen. Data for the bub3 strain (AID 167); settings: S. cerevisiae bub3 mutant strain, active compounds read high
Method in brief: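 In this screen, a yeast mutant lacking normal mitotic checkpoint function is challenged with compound. Relative growth versus vehicle gives the inhibition value.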

[7] = NCI Yeast Anticancer Drug Screen. Data for the wt2 strain (AID 169);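 note: 0% = growth of vehicle-treated yeast cultures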; settings: S. cerevisiae wt2 strain growth inhibition, active compounds read high
Method in brief: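 Growth of compound-treated yeast is measured and expressed as inhibition relative to vehicle-only controls.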

[8] = NCI Yeast Anticancer Drug Screen. Data for the mlh1 strain (AID 171);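 note: 0% = growth of vehicle-treated control cultures of the same strain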; settings: S. cerevisiae mlh1 strain growth inhibition, active compounds read high
Method in brief: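 Test agents were incubated with yeast bearing a defined DNA damage repair or cell cycle control alteration; values are growth inhibition normalised to vehicle-treated cultures.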

[9] = NCI Yeast Anticancer Drug Screen. Data for the sgs1 strain (AID 173);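 note: 0% = growth of vehicle-only control cultures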; settings: S. cerevisiae sgs1 mutant, active compounds read high
Method in brief: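 Strain with an altered DNA repair or cell cycle pathway exposed to compound. Growth then measured. Value = inhibition versus vehicle control.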

[10] = NCI Yeast Anticancer Drug Screen. Data for the mlh1 rad18 strain (AID 175); settings: S. cerevisiae mlh1 rad18 strain growth inhibition, active compounds read high
Method in brief: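 A repair-deficient yeast strain is exposed to test compound, and growth is scored relative to vehicle-treated controls.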

[11] = NCI Yeast Anticancer Drug Screen. Data for the rad18 strain (AID 177); settings: S. cerevisiae rad18 mutant growth inhibition, active compounds read high
Method in brief: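 DNA-repair-defective yeast; compound treatment; growth inhibition scored against vehicle.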

[12] = NCI Yeast Anticancer Drug Screen. Data for the rad52 strain (AID 147);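 note: 0% = growth of vehicle-treated control cultures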; settings: S. cerevisiae rad52 mutant growth inhibition, active compounds read high
Method in brief: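 Growth of repair-deficient yeast cells was compared between compound-treated and vehicle-treated cultures to give percent inhibition.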

[13] = NCI Yeast Anticancer Drug Screen. Data for the rad50EPP+ strain (AID 151);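 note: 0% = growth of vehicle-treated control cultures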; settings: S. cerevisiae rad50 mutant strain, active compounds read high
Method in brief: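 Measured: growth inhibition of rad50EPP+ yeast. Reference: vehicle-treated controls. Screen uses strains with defined genetic alterations in DNA damage repair or cell cycle control.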

[14] = NCI Yeast Anticancer Drug Screen. Data for the mgt1 strain (AID 153); settings: S. cerevisiae mgt1 mutant growth inhibition, active compounds read high
Method in brief: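 Compounds were applied to mgt1 mutant yeast, and growth was then compared against vehicle-treated control cultures to give percent inhibition.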

[15] = NCI Yeast Anticancer Drug Screen. Data for the rad50 strain (AID 155);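 note: 0% = growth of vehicle-only cultures of the same strain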; settings: S. cerevisiae rad50 strain growth inhibition, active compounds read high
Method in brief: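 DNA repair mutant yeast, compound exposure, growth read-out; inhibition is taken relative to vehicle.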

[16] = at 5.0 µM (retest, dose inferred, filed as 0.5)
[17] = at 50.0 µM (retest, dose inferred, filed as 5.0)

Measured: growth inhibition

Nc1nc(N)c2nc(CNc3ccc(C(=O)NC(CCC(=O)O)C(=O)O)cc3F)cnc2n1 (centres undefined)
inactive: [2]; at 1.2 µM 0% | [2]; at 3.7 µM -19% | [2]; at 11.0 µM 0% | [2]; at 33.0 µM 54% | [3]; [16] -4% | [3]; [17] 56% | [3]; at 50.0 µM 39.5% | [4]; at 1.2 µM -8% | [4]; at 3.7 µM 13% | [4]; at 11.0 µM 18% | [4]; at 33.0 µM 17% | [4]; at 100.0 µM 46% | [5]; [16] 14% | [5]; [17] -2% | [5]; at 50.0 µM -5.05% | [6]; at 1.2 µM 6% | [6]; at 3.7 µM 6% | [6]; [16] 2% | [6]; at 11.0 µM 6% | [6]; at 33.0 µM 35% | [6]; at 50.0 µM 29.2% | [7]; at 1.2 µM -19% | [7]; at 3.7 µM -11% | [7]; at 11.0 µM -21% | [7]; at 33.0 µM 2% | [7]; at 100.0 µM 48% | [8]; at 1.2 µM 16% | [8]; at 3.7 µM 10% | [8]; at 11.0 µM 8% | [8]; at 33.0 µM 29% | [8]; at 100.0 µM 46% | [9]; at 1.2 µM 24% | [9]; at 3.7 µM 14% | [9]; at 11.0 µM 15% | [9]; at 33.0 µM 41% | [9]; at 100.0 µM 67% | [10]; [16] 18% | [10]; [17] 67% | [10]; at 50.0 µM -2.7% | [11]; at 1.2 µM 20% | [11]; at 3.7 µM 19% | [11]; at 11.0 µM 35%
active: [1]; at 100.0 µM 94% | [2]; at 100.0 µM 82% | [6]; [17] 82% | [6]; at 100.0 µM 73% | [11]; at 33.0 µM 72% | [11]; at 100.0 µM 80%

CCCCc1ccc(-n2c(C)c(COC(=O)NC)c(COC(=O)NC)c2C)cc1
active: [12]; at 33.0 µM 98% | [12]; at 100.0 µM 93% | [13]; at 33.0 µM 90% | [13]; at 100.0 µM 92% | [14]; at 33.0 µM 99% | [14]; at 100.0 µM 94% | [15]; at 33.0 µM 93% | [15]; [17] 95% | [15]; at 50.0 µM 90.6% | [15]; at 100.0 µM 90% | [1]; at 33.0 µM 99% | [1]; [17] 98% | [1]; at 50.0 µM 92.6% | [1]; at 100.0 µM 93% | [2]; at 11.0 µM 89% | [2]; at 33.0 µM 97% | [2]; at 100.0 µM 89% | [3]; at 50.0 µM 88.5% | [4]; at 33.0 µM 97% | [4]; at 100.0 µM 94% | [5]; at 50.0 µM 81.5% | [6]; at 33.0 µM 99% | [6]; at 50.0 µM 85.5% | [6]; at 100.0 µM 88% | [7]; at 33.0 µM 98% | [7]; at 100.0 µM 94% | [8]; at 11.0 µM 83% | [8]; at 33.0 µM 97% | [8]; at 100.0 µM 87% | [9]; at 33.0 µM 98% | [9]; at 100.0 µM 91% | [10]; [17] 98% | [10]; at 50.0 µM 91.2% | [11]; at 33.0 µM 95% | [11]; at 100.0 µM 77%
inactive: [12]; at 1.2 µM -40% | [12]; at 3.7 µM -10% | [12]; at 11.0 µM 5% | [13]; at 1.2 µM -18% | [13]; at 3.7 µM -13% | [13]; at 11.0 µM -6% | [14]; at 1.2 µM -43% | [14]; at 3.7 µM -41% | [14]; at 11.0 µM 19% | [15]; at 1.2 µM -36% | [15]; at 3.7 µM -30% | [15]; [16] 19% | [15]; at 11.0 µM 31% | [1]; at 1.2 µM -28% | [1]; at 3.7 µM -21% | [1]; [16] 14% | [1]; at 11.0 µM 24% | [2]; at 1.2 µM -29% | [2]; at 3.7 µM -11% | [3]; [16] 26% | [3]; [17] 57% | [4]; at 1.2 µM -23% | [4]; at 3.7 µM -1% | [4]; at 11.0 µM 5% | [5]; [16] 21% | [5]; [17] -28% | [6]; at 1.2 µM -36% | [6]; at 3.7 µM -39% | [6]; [16] 11% | [6]; at 11.0 µM 56% | [6]; [17] 4% | [7]; at 1.2 µM -24% | [7]; at 3.7 µM -10% | [7]; at 11.0 µM 5% | [8]; at 1.2 µM -39% | [8]; at 3.7 µM -18% | [9]; at 1.2 µM -3% | [9]; at 3.7 µM -2% | [9]; at 11.0 µM 47% | [10]; [16] 18% | [11]; at 1.2 µM -27% | [11]; at 3.7 µM -1% | [11]; at 11.0 µM 59%

N#CC(C#N)=NNc1ccc(S(=O)(=O)O)cc1
inactive: [12]; at 1.2 µM -6% | [12]; at 3.7 µM 3% | [12]; at 11.0 µM 4% | [12]; at 33.0 µM 14% | [12]; at 100.0 µM 4% | [13]; at 1.2 µM 2% | [13]; at 3.7 µM 2% | [13]; at 11.0 µM 19% | [13]; at 33.0 µM -4% | [13]; at 100.0 µM 9% | [14]; at 1.2 µM 3% | [14]; at 3.7 µM 1% | [14]; at 11.0 µM -3% | [14]; at 33.0 µM 7% | [14]; at 100.0 µM 9% | [15]; at 1.2 µM -20% | [15]; at 3.7 µM -27% | [15]; at 11.0 µM -25% | [15]; at 33.0 µM -26% | [15]; at 50.0 µM 19.3% | [15]; at 100.0 µM -9% | [1]; at 1.2 µM -20% | [1]; at 3.7 µM -22% | [1]; at 11.0 µM -29% | [1]; at 33.0 µM -24% | [1]; at 50.0 µM 17.7% | [1]; at 100.0 µM -28% | [2]; at 1.2 µM 11% | [2]; at 3.7 µM 13% | [2]; at 11.0 µM 3% | [2]; at 33.0 µM 2% | [2]; at 100.0 µM 23% | [3]; [16] -2% | [3]; [17] 32% | [3]; at 50.0 µM 22.8% | [5]; [16] 0% | [5]; [17] 23% | [5]; at 50.0 µM 17.9% | [6]; at 1.2 µM -30% | [6]; at 3.7 µM -29% | [6]; [16] 17% | [6]; at 11.0 µM -30% | [6]; at 33.0 µM -29% | [6]; [17] 28% | [6]; at 50.0 µM 24.1% | [6]; at 100.0 µM -26% | [7]; at 1.2 µM -15% | [7]; at 3.7 µM -18% | [7]; at 11.0 µM -6% | [7]; at 33.0 µM -17% | [7]; at 100.0 µM -7% | [8]; at 1.2 µM 3% | [8]; at 3.7 µM 5% | [8]; at 11.0 µM 5% | [8]; at 33.0 µM 11% | [8]; at 100.0 µM 41% | [9]; at 1.2 µM -8% | [9]; at 3.7 µM -9% | [9]; at 11.0 µM -7% | [9]; at 33.0 µM 10% | [9]; at 100.0 µM 11% | [10]; [16] 63% | [10]; at 50.0 µM 20.6% | [11]; at 1.2 µM 2% | [11]; at 3.7 µM -6% | [11]; at 11.0 µM 5% | [11]; at 33.0 µM 1% | [11]; at 100.0 µM 2%
active: [15]; [16] 85% | [15]; [17] 99% | [1]; [16] 93% | [1]; [17] 99% | [10]; [17] 100%
